# Bioassay records as filed in PubChem.
# HT1080NT lethal: kills 2HG-producing HT-1080-NT fibrosarcoma cells | HT-1080-NT fibrosarcoma viability, CellTiter-Glo ATP luminescence, 48 h | Potency, µM (titrated, usually from 46.1 µM), for the others: at the highest dose activity, negative = less viability, actives largely listed as cytotoxic | hit rate 1.6% among 360,000 | AID 686970;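 further: NT is the 2HG producing partner of a matched IDH1 knockdown line; 0% = DMSO-treated cells and -100% = media-only wells without cells; nearly all actives have a fitted effect of over 55% in size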
#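 Toxicity toward the 2HG-producing NT line was scored as %Activity, normalised to DMSO and no-cell wells, from CellTiter-Glo luminescence after 48 hours' treatment.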
# KB-3-1 cytotox: KB-3-1 parental cell cytotoxicity. hit rate 1.4% among 400,000. KB-3-1 viability, CellTiter-Glo ATP luminescence, 72 h. Potency, µM (top dose mostly 46.1 µM), hits mostly cytotoxic; further: nearly all actives have a fitted effect of over 60% in size
#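 Cytotoxicity measured as CellTiter-Glo luminescence after 72 h at 37 C. Compound titrations were pinned onto drug-naive KB-3-1 parental adenocarcinoma cells grown in DMEM with 10% FBS, and normalized data fitted to concentration-response curves.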
# TDP1 cell CPT: growth inhibition of DT40 Tdp1-/-;hTDP1 cells with camptothecin (screen for TDP1 inhibitors); hit rate 12% among 420,000; AID 686979; chicken DT40 Tdp1-/-;hTDP1 cells + 20 nM CPT, ATP luminescence, 48 h; Potency, µM (highest dose often 46.2 µM), for the others: at the top dose activity change, negative = growth inhibition, usual class: inhibitors; further: nearly all actives have a fitted effect of over 55% in size
#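 Chicken DT40 Tdp1-/- cells complemented with human TDP1, 400 cells/well, exposed to compounds plus 20 nM camptothecin for at least 48 h at 37 C; viability read as ATP content by CellTiter-Glo luminescence.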
# HT1080 IDH1KD tx: kills HT-1080 cells with IDH1 knockdown. AID 686971. hit rate 2% among 360,000. Potency, µM (doses to about 46.1 µM), without a hit: at the top dose activity, negative = toxicity, usual class: cytotoxic. HT-1080 IDH1 knockdown viability, ATP luminescence, 48 h;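 further: 0% = DMSO wells and -100% = cell-free medium wells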
#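 After a 2 h attachment period, IDH1KD HT-1080 cells took pin-transferred compound for 48 h at 37 °C; ATP-based luminescence after 10 min room-temperature reagent incubation reported viability.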
# KB-V1 cytotox: kills drug-selected multidrug resistant KB-V1 cells; KB-V1 MDR cells viability, CellTiter-Glo, 72 h; Potency, µM (highest dose often 46.1 µM), hits mostly cytotoxic; hit rate 3.4% among 400,000; further: nearly all actives have a fitted effect of over 60% in size
#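 Potencies derive from concentration-effect curves fitted to normalized luminescence (CellTiter-Glo) of KB-V1 cells treated for 72 h at 37 degrees C in phenol-red-free DMEM containing 10% FBS.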
# DT40 TDP1 no CPT: qHTS for Inhibitors of human tyrosyl-DNA phosphodiesterase 1 (TDP1): qHTS in cells in absence of CPT; DT40 Tdp1-/- hTDP1 cells, no CPT, ATP luminescence, 48 h; Potency, µM (highest dose often 46.2 µM), for inactives: at the top dose activity change, negative = growth inhibition, hits mostly inhibitors; hit rate 15% among 420,000; AID 686978, 2013; further: nearly all actives have a fitted effect of over 55% in size
#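 Compound effects on proliferation are scored in DT40 Tdp1-/-;hTDP1 cells in the absence of CPT. ATP levels (CellTiter-Glo luminescence) are recorded after a ≥48 hr, 37 °C incubation.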
# The depositor's hits bear a star; i = inactive; ? = inconclusive; / = not tested or not shown; ! = repeats disagree; [ ] = another dose, or the depositor's remark. In the library only some 19% were active in any assay of this set; here they are far more common. The call rests on the fitted dose curve; in most records, active means well fitted curve in the direction sought with a large enough effect; inconclusive means small, poorly fitted or top-dose-only effect, or another doubt; inactive means no such curve, though single readings can be large; an effect the other way counts as inactive or inconclusive. Unless noted, on the % scale 0 is the no-effect control and ±100 the full control effect; potency means the concentration at half of the fitted maximal effect.
SMILES,HT1080NT lethal,KB-3-1 cytotox,TDP1 cell CPT,HT1080 IDH1KD tx,KB-V1 cytotox,DT40 TDP1 no CPT
COc1cc(/C=N/NC(=O)c2cc(-c3ccco3)nc3ccccc23)cc(OC)c1O,-24%,i,10µM*,-15%,i,?
O=C(N/N=C/c1ccccc1O)C1(O)c2ccccc2-c2ccccc21,-24%,i,8.2µM*,?,i,5.8µM*
CCOC(=O)Cc1csc(N/N=C/c2ccc(Cl)cc2)n1,15%,i,8%,6%,i,-4%
CCCCCCNc1ncnc2c1sc1nc(N3CCOCC3)c3c(c12)CCCC3,/,i,?,/,i,?
CCc1ccc(NC(=O)Cn2c(=O)n(CCCCC(=O)NCCc3ccccc3)c(=O)c3ccccc32)cc1,/,i,-12%,/,?,-12%
Cc1ccc(NC(=O)Cn2c(=O)n(-c3ccccc3)c(=O)c3ccc(C(=O)NCc4ccc5c(c4)OCO5)cc32)c(C)c1,/,i,?,/,?,-14%
CC(C)C(=O)NNC(=O)c1ccccn1,2%,i,?,-4%,?,?
O=C(COC(=O)CCc1ccc(S(=O)(=O)N2CCOCC2)cc1)NCc1ccc(Cl)cc1,10%,i,-17%,11%,i,-13%
O=C(Oc1cccc(Nc2ncnc3ccccc23)c1)c1cccnc1,-20%,i,?,-3%,i,-10%
CCSC1=NC2(CCN(C(=O)NC3CCCCC3)CC2)N=C1c1ccc(Cl)cc1,/,?,2%,/,i,-3%
COCCn1nnnc1C(c1ccccc1)N1CCN(c2ccccc2)CC1 (centres undefined),0%,i,-2%,0%,i,-5%
COc1cccc(N2CCN(C(=O)Cn3cnc4onc(-c5ccc(F)cc5)c4c3=O)CC2)c1,/,i,23µM*,/,i,21µM*
Cc1cc(C)cc(-n2c(SCC(=O)N3CCOCC3)nc3c([nH]c4ccccc43)c2=O)c1,/,i,-25%,/,?,-4%
Cc1cc(C)cc(NC(=O)[C@H]2O[C@@H]3OC(C)(C)O[C@@H]3[C@H]3OC(C)(C)O[C@H]32)c1,/,?,-8%,/,i,?
Cc1ccc(N2CCN(C(=O)C3CCC(=O)N(Cc4ccc(Cl)cc4)C3)CC2)c(C)c1 (centres undefined),-8%,/,18µM*,-13%,/,18µM*
COCCNC(=S)N/N=C(\C)CCc1ccc2c(c1)OCO2,-4%,i,-30%,15%,i,-26%
COc1ccc(S(=O)(=O)Oc2ccc(C(=S)N3CCOCC3)cc2OC)cc1,-12%,i,?,-7%,i,?
COc1ccc(C(CNC(=O)c2oc3ccc(C)cc3c2C)N2CCOCC2)cc1 (centres undefined),/,/,23µM*,/,/,-94%
COc1ccc(C(=O)COC(=O)C(CCSC)NS(=O)(=O)c2ccc(Cl)cc2)cc1 (centres undefined),-1%,i,?,2%,23µM*,-23%
Cn1ccnc1C1CCCCN1C(=O)c1cc(COc2ccc(F)cc2F)on1 (centres undefined),4%,i,?,6%,?,13µM*
CCN1/C(=C/c2ccc3cc(C)ccc3[n+]2C)Sc2ccc3sccc3c21,16µM*,i,0.41µM*,?,i,0.58µM*
O=C(CCCCCCCCC(=O)N1CCCCC1)N1CCCCC1,8%,?,?,3%,2.3µM*,?
Cn1cc([N+](=O)[O-])c(C(=O)NCc2cc3cc(Cl)ccc3[nH]2)n1,1%,9.2µM*,-15%,17%,i,?
OCCNc1nc(N2CCCCC2)nc2ccccc12,3%,i,-5%,2%,i,-14%
CCc1ccc(N/C(SC)=C(/C#N)C(N)=O)cc1,1%,i,?,11%,i,?
SMILES,HT1080NT lethal,KB-3-1 cytotox,TDP1 cell CPT,HT1080 IDH1KD tx,KB-V1 cytotox,DT40 TDP1 no CPT
CCc1nn(CC(=O)NCc2ccccc2)c(=O)c2cccn12,/,i,0%,/,i,1%
CCN1C(=O)c2ccccc2S(=O)(=O)c2ccc(C(=O)NCc3ccc(F)cc3)cc21,/,i,?,/,i,23µM*
CCC(CC)C(=O)N(C)c1c(C)nc2c(OCc3ccc(F)c(F)c3)cccn12,-20%,i,?,-15%,i,21µM*
CCn1cc(C(=O)NCc2ccco2)c(=O)c2cc(S(=O)(=O)N3CCc4ccccc4C3)ccc21,?,23µM*,-24%,?,i,?
C[C@@H]1CN([C@@H](C)CO)C(=O)c2cc(NS(=O)(=O)c3ccc(F)cc3)ccc2O[C@@H](C)CCCCO[C@H]1CN(C)C(=O)NC1CCCCC1,-7%,?,23µM*,-5%,i,?
Cc1cccc(C)c1NC(=O)C1c2ccccc2OCC(=O)N1Cc1cccnc1 (centres undefined),17%,i,-5%,3%,?,8%
COc1ccc(CN2CCN(Cc3ccc(C)cc3)C(CCO)C2)cc1OC (centres undefined),3%,i,?,17%,i,-10%
CSc1ccc(CNC(=O)c2cc3c(=O)n(Cc4ccco4)ccc3nc2C)cc1,/,/,29µM*,/,/,23µM*
Cc1ccc(CNC(=O)c2cc3c(=O)n(Cc4cccnc4)ccc3nc2C)cc1,/,?,-14%,/,i,-20%
CCN(CC)S(=O)(=O)c1ccc(N2CCN(C)CC2)c(NC(=O)CN2C(=O)NC3(CCCCC3)C2=O)c1,3%,i,-7%,1%,i,-2%
Cc1ccc(C)c(SCC(=O)N(C)CC(=O)Nc2ccc(N3CCOCC3)cc2)c1,-19%,i,-18%,-12%,i,-20%
Cc1ccc(NC(=O)CN2CCN(Cc3ccccc3)CC2)cc1Cl,-30%,i,-24%,-9%,i,29µM*
Cc1ccc2oc(=O)c3cnn(CC(=O)N4CCN(c5ccccc5)CC4)c3c2c1,8%,i,?,8%,i,10µM*
Cc1ccc(C)c(NC(=O)COC(=O)CC2c3ccccc3CCN2S(=O)(=O)c2ccc(F)cc2)c1 (centres undefined),-4%,i,-14%,-22%,21µM*,?
CCOc1ccc(NC(=O)NCc2c(-n3cccc3)sc3c2CCCC3)cc1,/,i,-4%,/,i,-15%
CC(=O)Nc1ccc2sn(-c3ccccc3)c(=O)c2c1,-13%,i,2.1µM*,-26%,i,2.1µM*
Cc1c(C(=O)Nc2ccncc2)oc2ccccc12,-1%,i,21µM*,?,i,21µM*
CCCCN(C(=O)c1ccc2c(c1)OCCO2)c1c(N)n(CC(C)C)c(=O)[nH]c1=O,6%,i,-9%,-4%,i,0%
